Source: PubChem
ALOX12 inhib: 12-hLO (ALOX12) enzyme inhibition. P18054. purified 12-hLO, xylenol orange hydroperoxide absorbance. Potency, µM (top dose mostly 57.1 µM), for inactives: at the highest dose activity change, negative = inhibition, hits mostly inhibitors. hit rate 0.12% among 150,000. AID 1452; also: potency is read from the fitted curve at half-maximal effect; % is scaled to controls: 0 for no effect and ±100 for the full control effect; nearly all actives have a fitted effect of over 55% in size
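Purified human 12hLO (150 nM), preincubated 15 min with compound, then 40 uM arachidonic acid for 30 min, room temperature, Hepes pH 7.0 with 0.01% Triton X-100. Hydroperoxide detected by ferrous iron/xylenol orange; 573/405 nm absorbance ratio gives reaction progress.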
IMPase cell inh: membrane-permeable compound that blocks inositol monophosphatase; CHO-M1 cells, IP1 accumulation, HTRF TR-FRET ratio; AID 901; inhibition (IP1 accumulation), % at 46.1 µM; 120,000 tested, under 10 active; active = well fitted curve in the direction sought with a large enough effect in the signal ratio, not every such curve was filed as active; inconclusive = small, poorly fitted or top-dose-only effect, or a change in a side signal; inactive = no such curve, though single readings can be large or run the other way; the % refers to the signal ratio;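 also: cells stimulated with carbachol in lithium chloride buffer; plate controls were DMSO basal wells for no effect and reference inhibitor wells for full effect; higher means more IMPase inhibition seen as more IP1 and lower FRET ratio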
Target sequence (P97697 whole entry, looked up): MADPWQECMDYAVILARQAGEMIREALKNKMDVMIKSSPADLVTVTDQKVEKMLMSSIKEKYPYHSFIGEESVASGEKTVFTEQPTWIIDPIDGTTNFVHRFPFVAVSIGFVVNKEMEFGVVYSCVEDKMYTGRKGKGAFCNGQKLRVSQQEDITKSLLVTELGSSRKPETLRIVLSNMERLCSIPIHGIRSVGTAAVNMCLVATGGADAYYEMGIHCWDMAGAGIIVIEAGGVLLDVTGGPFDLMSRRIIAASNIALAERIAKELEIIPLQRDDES
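In this qHTS, compounds (final up to 46 uM) act on CHO-M1 cells that are then activated through the M1 receptor with carbachol, in pH 7.4 buffer containing 50 mM LiCl, for 30 min. IP1 accumulation is quantified by the IP-One immunoassay.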
PNC assembly inh: inhibitors of perinucleolar compartment assembly; AID 2417; activity change (PNC), negative = inhibition, % at 10 µM; hit rate 3.1% among 140,000; PC3M PTB-GFP, PNC prevalence imaging, 16 h; hits give low values;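 active = readout at or below -70, meaning at least 70% loss of cells showing the perinucleolar compartment, a nuclear body marking cancer cells; inconclusive = readout between -30 and a set limit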;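 also: plate controls were DMSO wells for no effect and camptothecin positive control wells for full effect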
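Compounds are pinned in duplicate onto adhered PC3M cells stably expressing GFP-tagged PTB and incubated 16 h at 37 C. Cells are then fixed, nuclei stained with Hoechst, and PNC-positive cells counted.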
HttQ103 aggreg: reduces HttQ103-GFP aggregates in PC12 cells | PC12 HttQ103-GFP aggregates, Acumen cytometry, 40 h | Potency, µM (titrated, usually from 46.1 µM), for inactives: at the top dose activity change, negative = inhibition, usual class: inhibitors | hit rate 1.1% among 220,000; also: potency is read from the fitted curve at half-maximal effect; % is scaled to controls: 0 for no effect and ±100 for the full control effect; nearly all actives have a fitted effect of over 60% in size
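PC12 cells with ecdysone-inducible HTT exon1 Q103-GFP, induced by 100 nM tebufenozide, given compounds in a concentration series. GFP aggregates (1–25 um, 6 SD above background) counted in lysates by laser-scanning cytometry, 488 nm excitation.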
NPSR antag: blocks cAMP signaling of the human neuropeptide S receptor | Q6W5P4 | CHO-NPSR cells, cAMP TR-FRET, antagonist mode | Potency, µM (series often up to 38.3 µM), for the others: at the highest dose activity change, negative = inhibition, most hits filed as inhibitors | AID 1461 | hit rate 1% among 220,000; also: potency is read from the fitted curve at half-maximal effect; % is scaled to controls: 0 for no effect and ±100 for the full control effect; nearly all actives have a fitted effect of over 50% in size
Target sequence (Q6W5P4 whole entry, looked up): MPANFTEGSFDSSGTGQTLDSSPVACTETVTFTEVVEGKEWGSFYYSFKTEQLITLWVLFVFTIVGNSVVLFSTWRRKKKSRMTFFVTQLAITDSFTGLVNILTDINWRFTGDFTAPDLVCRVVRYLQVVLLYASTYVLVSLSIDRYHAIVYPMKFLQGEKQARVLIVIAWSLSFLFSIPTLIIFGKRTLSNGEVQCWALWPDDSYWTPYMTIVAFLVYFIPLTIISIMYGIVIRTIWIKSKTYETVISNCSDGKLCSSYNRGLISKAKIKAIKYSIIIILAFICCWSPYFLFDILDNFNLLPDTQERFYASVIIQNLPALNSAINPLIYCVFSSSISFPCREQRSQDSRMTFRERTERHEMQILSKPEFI
HTT cytoprotect: protects HTT-Q103 PC12 cells, measured by ATP | PC12 HTT-Q103 induced, cytoprotection, ATP luminescence, 40 h | Potency, µM (doses to about 56.4 µM), for inactives: cytoprotection (ATP increase), actives largely listed as activators | hit rate 0.14% among 230,000 | AID 1471; also: potency is read from the fitted curve at half-maximal effect; % of control where 0% means no effect; nearly all actives have a fitted effect of over 45% in size
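Rat PC12, Q103 Htt exon1-GFP fusion, ecdysone promoter; tebufenozide inducer 100 nM final; compound titration; qHTS, 1500 cells/well; ATPlite luminescent read.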
Active calls of the source: *; ? = inconclusive; · = no result shown; ! = not confirmed by another sample; [ ] = another dose, or the depositor's remark. Sampled rows, rich in hits. Any-hit rate of the full collection: about 3.3%. Unless noted, calls follow the shape of the dose curve; as a rule, active = well fitted curve in the direction sought with a large enough effect; inconclusive = small, poorly fitted or top-dose-only effect, or another doubt; inactive = no such curve, though single readings can be large; an effect the other way counts as inactive or inconclusive.

SMILES	ALOX12 inhib	IMPase cell inh	PNC assembly inh	HttQ103 aggreg	NPSR antag	HTT cytoprotect
O=[N+]([O-])c1ccc(Oc2cccnc2)nc1	·	·	·	11%[9.22 µM]	-20%	15%[10 µM]
COCc1cc(C)nc2sc(C(=O)N3CCCC3)c(N)c12	-5%	4	-117*	-7%	11%[46.1 µM]	-25%
CN1CCN(c2ncncc2-c2ccccc2C(F)(F)F)CC1	·	·	·	·	·	19%
Cc1cc(C(=O)N/N=C/c2cc(Br)cc(Br)c2OC(=O)c2cccc(F)c2)n[nH]1	·	·	·	-4%[9.22 µM]	-50%	14%[10 µM]
Cc1ccc2cc(C3C(C#N)=C(N)Oc4c3ccc3cccnc43)c(=O)[nH]c2c1 (stereo not drawn)	-1%	8	?	2.5µM*	0%[46.1 µM]	-58%
Cc1nnc(NC(=O)c2ccc(S(=O)(=O)C(F)F)cc2)s1	·	·	·	-14%[9.22 µM]	3%	-30%[10 µM]
O=C(CNC(=O)c1ccccc1F)N/N=C/c1cc(Br)ccc1OC(=O)/C=C/c1ccco1	2%	·	4	10µM*	-31%	·
CC(C)(C)S(=O)(=O)/C(C#N)=N/Nc1ccc(Cl)cc1	·	·	·	11µM*	-16%	-13%[10 µM]
COc1ccc(-n2c(SCC(=O)Nc3ncc(Cl)cc3Cl)nc3ccccc32)cc1	·	·	·	-13%	-56%	·
O=C(Nc1nc2ccc(SC(F)F)cc2s1)c1ccc(NS(=O)(=O)c2ccc(F)c(F)c2)cc1	-1%	·	-14	?	13µM*	25%[0.074 µM]
CCC(=O)Nc1nc(-c2ccc3c(c2)CC(C)N3S(C)(=O)=O)cs1 (stereo not drawn)	·	·	·	8%[9.22 µM]	-6%	-10%[10 µM]
CCOC(=O)c1[nH]c(C)c(C(=O)c2cc(F)ccc2F)c1C	-13%	14	-95*	-21%	?	-27%[1.9 µM]
O=C(O)C(Cc1ccccc1)N1CCS(=O)(=O)CC1 (stereo not drawn)	·	·	·	5%	13%	2µM*
CCCc1nc(SCC(=O)NCc2ccc3c(c2)OCO3)c2c(=O)n(C)c(=O)n(C)c2n1	·	·	·	·	·	1%
Cc1ccccc1NC(=S)NCc1ccc2[nH]c3c(c2c1)CCCC3	14µM*	·	25	-28%	-2%	·
COC(=O)[C@@H]1[C@@H](C)N(CCc2cc(OC)c(OC)c(OC)c2)C(=O)N[C@H]1c1ccccc1	4%[11.4 µM]	·	·	·	·	7%[10 µM]
O=C(O)c1ccccc1Nc1ccc([N+](=O)[O-])cc1	-5%	·	-87*	6%	-11%	-55%[10 µM]
COC1=C/C(=C/c2c(O)c(C#N)c3ccccn23)C=CC1=O	·	·	·	-17%[9.22 µM]	1%	-5%[10 µM]
COc1ccc(/C=C2\SC(c3ccc(C)cc3)=NC2=O)cc1OC	3%	7	39	?	-15%[46.1 µM]	14%[10 µM]
O=C(NCc1cccc(C(F)(F)F)c1)c1cc(Cl)ccc1Cl	-5%	·	-108*	-7%	-14%	27%[10 µM]
CCN(CC)c1ccc(/C=C(\C#N)c2nc(-c3cccs3)c(NC(C)=O)s2)cc1	-7%	5	-30	13µM*	-26%[46.1 µM]	3%[10 µM]
C[C@H]1CC(C)(C)C[C@@](OCCN2CCCCC2)(c2ccccc2)C1	2%[11.4 µM]	·	·	·	·	-12%[10 µM]
COc1ccc(NC(=O)CN2CCC(C)CC2)c([N+](=O)[O-])c1	0%	12	19	-4%	-11%[46.1 µM]	-1%[10 µM]
CC(=O)O[C@@]1(C(C)=O)CCC2C3C=C(Cl)C4=CC(=O)CC[C@]4(C)C3CC[C@]21C (stereo partly drawn)	-5%	·	·	·	·	-31%
CCOC(=O)N1CCN(C(=O)C2CC(=O)N(c3ccc(OC)cc3)C2c2ccc(OC)cc2)CC1 (stereo not drawn)	6%	-2	-100*	-3%	-10%[46.1 µM]	17%[10 µM]
SMILES	ALOX12 inhib	IMPase cell inh	PNC assembly inh	HttQ103 aggreg	NPSR antag	HTT cytoprotect
C=CCNC(=O)c1ccccc1NC(=O)C1COc2ccccc2O1 (stereo not drawn)	·	·	·	3.5µM*	34%	-65%[10 µM]
CCOC(=O)c1[nH]c2c(c1C)C(=O)CC(c1ccc(OCC)c(OC)c1)C2 (stereo not drawn)	2%	5	-6	-22%	6%[46.1 µM]	16%
Cc1cc(C)cc(C(=N)c2ccccc2Cc2cccc3ccccc23)c1	-4%[11.4 µM]	·	·	·	·	-16%[10 µM]
COc1ccc2c(c1OC)OCC(c1ccc(OC)c(OC)c1OC)C2 (stereo not drawn)	6%	·	·	·	·	·
COC(=O)/C=C/c1cccc([C@H]2[C@@H]3C=CC[C@@H](C)[C@@H]3C(=O)N2Cc2ccccc2)c1	-7%[0.00818 µM]	·	·	·	·	·
O=C(CSc1nc2ccsc2c(=O)n1Cc1ccc(C(=O)O)cc1)NCc1ccco1	-2%	·	-113*	4%	2%	·
Cc1nn(Cc2ccccc2Cl)c(C)c1C(=O)Nc1nnc(C2CC2)s1	1%	2	-97*	?	-22%[46.1 µM]	-29%
Fc1ccc(-c2nnc(CN3CCN(c4ncc(C(F)(F)F)cc4Cl)CC3)o2)cc1	-1%	7	?	13µM*	-8%[46.1 µM]	-18%[0.074 µM]
CC1CCN(c2ncnc3c2cnn3Cc2ccc(Cl)cc2)CC1	-13%	7	9	?	-19%[46.1 µM]	-49%
CN1CCN(c2ncnc3ccc(-c4ccccc4Cl)cc23)CC1	·	·	·	·	·	14%
O=C(Cc1coc2ccc3ccccc3c12)Nc1nnc(C2CC2)s1	-9%	?	-100*	-10%	-20%[46.1 µM]	-24%
CCN1C(=O)/C(=C/C=C2\C=CN(CC)c3ccccc32)SC1=S	-3%	2	-4	-2%	3.2µM*	13%[10 µM]
COc1cc([C@@H]2c3cc4c(cc3[C@@H](OC3OC5COC(C)OC5C(O)C3O)[C@H]3COC(=O)[C@H]23)OCO4)cc(OC)c1O (stereo partly drawn)	·	·	·	·	·	-141%
COC(=O)c1nnn(-c2ccc(Br)cc2)c1C(=O)OC	·	13	·	·	·	·
O=C(CSc1nc2ccccc2n1-c1ccccc1)Nc1ncc(Cl)cc1Cl	-6%	-8	-107*	3%	-41%	5%[10 µM]
Cn1c(N)c(C(=O)Nc2ccc(-c3ccccc3)cc2)sc1=S	·	·	·	9%[9.22 µM]	?	-2%[10 µM]
CC1(c2ccc(Cl)cc2)CC(C)(C)N(C(=O)c2cccc(F)c2)c2ccccc21 (stereo not drawn)	·	-5	·	·	·	·
Cc1ccc2nc(SCC(=O)NCc3cccs3)c(C#N)cc2c1	6%	?	-25	26%	10µM*	8%
Cc1scc(-c2n[nH]c(=S)n2C(C)c2ccccc2)c1C (stereo not drawn)	-13%	·	-14	21%	-21%	12%[10 µM]
CN(C)S(=O)(=O)c1ccc(NC(=O)/C=C/c2ccccc2Cl)cc1	-4%	?	68	8%	-17%[46.1 µM]	2%[10 µM]
CCNC(=S)NNC(=O)c1ccccc1OC(F)F	-4%	-1	34	0%	-7%[46.1 µM]	7%
CCCCC/C=C\C/C=C\CCCCCCCC(=O)O[C@@H](CO)COC(=O)CCCCCCCCCCCCCCCCC	·	·	·	·	·	13%
CC1=C(/C=C/C(C)=C/C=C/C(C)=C/CO)C(C)(C)CCC1	-8%	1	·	-5%	·	10µM*!
Cc1ccc(NC(=O)CSC2=C(C#N)C(c3ccc4c(c3)OCO4)CC(=O)N2)cc1C (stereo not drawn)	-2%	-4	-100*	-11%	-22%[46.1 µM]	26%[10 µM]
O=C(CSc1ccc(Cl)cc1)N1CCN(c2ccc(Cl)cc2[N+](=O)[O-])CC1	-15%	12	66	11µM*	?	-46%
COc1ccc(OCC(=O)NC(Cc2c[nH]c3ccccc23)C(=O)O)cc1 (stereo not drawn)	·	5	·	·	·	·
Cc1ccc(NC(=S)c2nc3ccccc3[nH]2)c(C)c1	-5%	·	15	?	-11%	-24%[10 µM]
O=C(c1ccncc1)N1CCC[C@@]2(CCN(Cc3ccccc3)C2)C1	-2%	·	·	·	·	-6%
